This assay relates to HepG2. The experiment in a line: GSK_TCMDC: Percent inhibition of human HepG2 cell line. Test compounds present at 10uM. It is filed as functional.
As for `Nc1ccc(-c2nc3cc(C4=N[C@H]5CCCC[C@H]5N4)ccc3o2)cc1[N+](=O)[O-]`, the Inhibition was determined as 16%.

In turn, `COC(=O)c1cccc(CNCc2cccc(-c3ccc(-c4nc5ccccc5[nH]4)cc3)c2)c1.O=C(O)C(F)(F)F` registered an Inhibition of 0%.

In turn, `Cc1cc2nc(-c3ccc(C(=O)NCCCc4ccccc4)cc3)[nH]c2cc1C` displayed an Inhibition of 7%.

On to `Cc1ccccc1OCC(=O)Nc1ccc(-c2nc3cc4ccccc4cc3[nH]2)cc1`, for which the Inhibition turned out to be 24%.

Regarding `COc1cccc(CN2CCCN(Cc3cccc(NC(=O)c4ccc(-c5ccccc5)cc4)c3)CC2)c1.O=C(O)C(F)(F)F`, the Inhibition is recorded as 35%.

Molecule `Cc1cccc2nc(-c3ccc(-c4ccc(CN5CCC(CO)CC5)cc4)s3)[nH]c12.O=C(O)C(F)(F)F` gave an Inhibition of 15%.

Regarding `CC(=O)Nc1ccc(CN(Cc2ccc(OC(C)(C)C)cc2)Cc2ccc3c(c2)OCCO3)cc1`, the Inhibition stood at 7%.

For `CC(=O)c1cccc2c(NC(=O)Nc3ccc4nccc(N5CCN(C)CC5)c4c3)cccc12.Cl`, the Inhibition is listed as 13%.

As to `O=C(Nc1ccc(C(=O)OCC(c2ccccc2)c2ccccc2)cc1)N[C@@H](Cc1ccc(O)cc1)C(=O)NC1CCN(Cc2ccc(O)cc2)C1.O=C(O)C(F)(F)F` (stereo not given in full), the Inhibition is listed as 0%.

Molecule `O=C(NCCc1cccc(Cl)c1Cl)c1ccc(N2CCN(c3ccncc3)CC2)nc1.O=C(O)C(F)(F)F` displayed an Inhibition of 38%.

Consider `COc1ccc(NC(=O)N2CCN(CCCCCNC(=O)/C=C/c3ccc(C(F)(F)F)cc3)CC2)cc1Cl`, for which the Inhibition worked out at 25%.

As to `Cn1nc(-c2ccc(NC(=O)Nc3cc(C(F)(F)F)ccc3F)cc2)c2cnc(NCCCCN3CCCC3)nc21.O=C(O)C(F)(F)F`, the Inhibition amounted to 88%.

Molecule `Cc1cc(OCCCNC(=N)c2ccc3ccccc3c2)c(C(C)C)cc1Cl.Cc1ccc(S(=O)(=O)O)cc1` yielded an Inhibition of 89%.

`Cc1ccc(CCC(C)NCC(O)c2cccc(Cl)c2)cc1` (stereo not given) had an Inhibition of 2%.

Take `O=C(Nc1cccc(F)c1)c1ccc(C(=O)NC2CCN(CC3CCCCC3)C2)cc1.O=C(O)C(F)(F)F` (stereo not given): the Inhibition was found to be 16%.

For the molecule `CCN(CCCN1CCCCC1)c1cc(C)nc(Nc2ccc(Cl)cc2)n1.Cl`, the Inhibition is 23%.

For the molecule `O=C(/C=C/c1ccc(Cl)c(Cl)c1)N1CCN(C(=O)Nc2ccc(F)c(Cl)c2)CC1`, the Inhibition is 19%.

The molecule `CCN(CC)CCN(Cc1ccc(-c2ccc(C(F)(F)F)cc2)cc1)C(=O)Cn1c(CCc2ccc(F)c(F)c2F)nc(=O)c2cccnc21.O=C(O)C(O)C(O)C(=O)O` displayed an Inhibition of 29%.

`CCCCCCCc1ccc(-c2c(C)[nH]c(C)c(Cl)c2=O)cn1` had an Inhibition of 0%.

Turning to `CCOC(=O)c1cn(CC)c2cc(N(C)CCc3ccc(OC)c(OC)c3)c(F)cc2c1=O.Cl`, the Inhibition was 9%.

As to `CC(=O)Nc1cccc(CNc2cc(C)nc(Nc3ccc(C)cc3)n2)c1`, the Inhibition was found to be 18%.

In turn, `Cc1sc(N2CCCCC2)nc1C(=O)Nc1ccc(F)cc1C(F)(F)F.O=C(O)C(F)(F)F` returned an Inhibition of 0%.

For the molecule `O=C(/C=C/c1ccc([N+](=O)[O-])cc1)N1CCC(NS(=O)(=O)c2cccc(C(F)(F)F)c2)CC1`, the Inhibition worked out at 0%.

With `CC(=O)Nc1ccc(C#Cc2ccc(-c3c(C)[nH]c(C)c(Cl)c3=O)cc2)cc1`, the Inhibition is recorded as 0%.

Consider `O=C(NCC1CCN(Cc2ccc3c(c2)OCCO3)C1)c1cc(-c2ccccc2F)cs1.O=C(O)C(F)(F)F` (stereo not given), for which the Inhibition came out at 18%.

In turn, `CCOC(=O)c1nc(-c2cccnc2)[nH]c1NC(=S)NCc1ccccc1` came in with an Inhibition of 10%.

For the molecule `CCNc1cc(C(=O)N[C@@H](Cc2ccccc2)[C@H](O)CNC2CCC(C(C)(C)C)CC2)cc(N2CCCC2=O)c1` (stereo not given in full), the Inhibition is 38%.

`Cc1cc(-c2cc(Cl)ccc2Cl)no1`: the Inhibition was determined as 36%.

The molecule `CN1CCCc2ccc(NC(=O)Nc3ccc(Cl)c(Cl)c3)cc2C1` had an Inhibition of 0%.

In turn, `CCN(CC)CCN(Cc1ccc(-c2ccc(C(F)(F)F)cc2)cc1)C(=O)Cn1c(CCc2cccc(F)c2F)cc(=O)cc1-c1ccccc1` displayed an Inhibition of 33%.

`O=C(O)C(F)(F)F.O=S(=O)(NCCN1CCCC1)c1cccc(-c2cccc(CNCc3ccsc3)c2)c1` showed an Inhibition of 69%.

With `CC(C)[C@H](NC(=O)c1ccc(O)c(-c2cccc(C(F)(F)F)c2)c1)C(=O)NCCN1CCCCC1`, the Inhibition was 3%.

`COc1cccc(CNCC(C)(C)c2nc(-c3ccc(Cl)c(O)c3)c(-c3ccncc3)[nH]2)c1.Cl` displayed an Inhibition of 74%.

In turn, `Cc1cc(N[C@@H](Cc2ccccc2)C(=O)NCc2cccc(F)c2)nc(NCC2CCCCC2)n1.O=C(O)C(F)(F)F` gave an Inhibition of 43%.

In turn, `CCN(CC)/C(=N/C(=N)Nc1ccc(Br)cc1)NCCCCCCN/C(=N\C(=N)Nc1ccc(Br)cc1)N(CC)CC` displayed an Inhibition of 0%.

`CN1CCN(c2ccc(Nc3c4ccccc4nc4ccccc34)cc2)CC1` had an Inhibition of 0%.

The molecule `Cc1ccnc2nc(C(=O)Nc3cc(Cl)ccc3N3CCOCC3)nn12` displayed an Inhibition of 0%.

`CC(C)(CN)c1nc(-c2ccc(Br)c(O)c2)c(-c2ccncc2)[nH]1.Cl` yielded an Inhibition of 31%.

As for `CN1CCN(c2ccnc3ccc(NC(=O)Nc4ccc(Cl)c(Cl)c4)cc23)CC1`, the Inhibition is 0%.

`O=S(=O)(Nc1cccc(CCN2CCC(N3CCCCC3)CC2)c1)c1ccc(Oc2ccccc2)nc1` gave an Inhibition of 8%.

One may read the Inhibition as the change of the read-out against control, counted positive when it falls.

The values are drawn from ChEMBL document CHEMBL1157539, “Thousands of chemical starting points for antimalarial lead identification” (Nature, 2010).
